Measurements taken from PubChem BioAssay (Tox21).
A number with no mark means an inactive call. Records with an inconclusive call do not appear. Where a call stands in place of a potency, no number is given. Calls of active or inactive are those of the source. Unless noted, the call rests on the fitted dose curve.

Legend:
[1] = Nuclear factor erythroid 2-related factor 2/antioxidant responsive element (Nrf2/ARE) small molecule agonists: qHTS cell viability counter screen in human keratinocytes (AID 1919968; active means well fitted curve in the direction sought with a large enough effect in the repeat runs; an effect the other way counts as inactive or inconclusive; further: nearly all actives have a fitted effect of over 55% in size; further: potency means the concentration at half of the fitted maximal effect)
Summary of the method: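 Stably transfected HaCaT (KeratinoSens), 1,500/well. Test agents in DMSO were applied for 23 h, 37 C/5% CO2. CellTiter-Fluor was incubated 1 h before the fluorescence read.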

[2] = Nuclear factor erythroid 2-related factor 2/antioxidant responsive element (Nrf2/ARE) small molecule agonists: luciferase reporter gene qHTS assay in human keratinocytes (AID 1919969); further: nearly all actives have a fitted effect of over 35% in size; further: potency means the concentration at half of the fitted maximal effect
[3] = target: Gonadotropin-releasing hormone receptor (Homo sapiens) (UniProt P30968); assay: Human gonadotropin-releasing hormone receptor (GnRHR) small molecule agonists, calcium flux assay in GnRHR-HEK293 cells (AID 1920063); further: nearly all actives have a fitted effect of over 35% in size; further: potency means the concentration at half of the fitted maximal effect
Summary of the method: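 Stable human GnRHR HEK293 line. 18 h plating, then calcium dye for 1 h at 37 C. Agonist-mode compound addition from DMSO stocks; fluorescence monitored 3 min.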

[4] = target: KiSS-1 receptor (Homo sapiens) (UniProt Q969F8); assay: Human kisspeptin (KISS1R) small molecule agonists, calcium flux assay in KISS1R-HEK293 cells (AID 1920064; active means well fitted curve in the direction sought with a large enough effect in the repeat runs; an effect the other way counts as inactive or inconclusive)
Summary of the method: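 After overnight (18 h) culture at 37 C/5% CO2, human KISS1R-HEK293 cells received calcium dye for 1 h, then test compound; emission at 540 nm (excitation 480 nm) was tracked for 3 min.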

[5] = G protein-coupled receptor (GPCR) small molecule agonists, calcium flux assay: HEK293 wild type cell line counter screen (AID 1920065)
Summary of the method: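 Following 18 h incubation at 37 C/5% CO2, plates got calcium dye for 1 h; compounds, ATP or DMSO were then pinned in and fluorescence followed kinetically (480/540 nm).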

[6] = p53 small molecule agonists, cell-based qHTS assay with human liver microsomes (AID 1963577)
Summary of the method: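 Cells carrying a p53-responsive bla reporter were rested 5 h (37 C, 5% CO2) before compound transfer. Human liver microsomes plus NADPH, 0.5 mg/mL final apiece, supplied metabolism during the 16 h 37 C exposure.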

[7] = p53 small molecule agonists, cell-based qHTS assay with rat liver microsomes (AID 1963578)
Summary of the method: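 Fluorescence from a beta-lactamase reporter under a p53 response element was measured after cells had been incubated 16 h at 37 C with test compound and rat liver microsomes plus NADPH (0.5 mg/mL final each).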

[8] = p53 small molecule agonists, cell-based qHTS assay with rat liver microsomes: qHTS cell viability counter screen (AID 1963580); further: nearly all actives have a fitted effect of over 45% in size
Summary of the method: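 Cytotoxicity counter screen: intracellular ATP measured by CellTiter-Glo luminescence in the same wells as the beta-lactamase reporter read, on HCT-116 p53RE-bla cells exposed 16 h at 37 C to compounds with rat liver microsomes and NADPH, each 0.5 mg/mL final.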

[9] = p53 small molecule agonists, cell-based qHTS assay: qHTS cell viability counter screen (AID 1963581); further: nearly all actives have a fitted effect of over 45% in size; further: potency means the concentration at half of the fitted maximal effect
Summary of the method: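 qHTS counter screen: 16 h compound exposure at 37 C of p53RE-bla HCT-116 cells (4,000 per well, seeded 5 h prior), cell viability by ATP luminescence.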

[10] = p53 small molecule agonists, cell-based qHTS assay (AID 1963582; active means well fitted activation curve with a large enough effect in the signal ratio in the repeat runs, not every such curve was filed as active; the % refers to the signal ratio)
Summary of the method: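 Measured: fluorescence from cleaved LiveBLAzer substrate. System: p53RE-bla cells, 16 h compound treatment at 37 C, 2 h substrate step at room temperature.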

[11] = target: 5-hydroxytryptamine receptor 2A (Homo sapiens) (UniProt P28223); assay: 5-hydroxytryptamine receptor 2A (HTR2A) small molecule antagonists, cell-based qHTS assay (AID 1963586); further: nearly all actives have a fitted effect of over 45% in size; further: potency means the concentration at half of the fitted maximal effect
Summary of the method: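 CHO cells stably expressing human HTR2A were plated for 18 h at 37 C, then loaded with calcium dye for 1 h. Compounds were preincubated 5 min at room temperature before DOI (4 nM solution) was added. Kinetic fluorescence was read for 3 min.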

[12] = target: 5-hydroxytryptamine receptor 2A (Homo sapiens) (UniProt P28223); assay: 5-hydroxytryptamine receptor 2A (HTR2A) small molecule agonists, cell-based qHTS assay (AID 1963587); further: nearly all actives have a fitted effect of over 30% in size; further: potency means the concentration at half of the fitted maximal effect
Summary of the method: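 CHO cells stably expressing human HTR2A, plated 18 h, loaded with calcium dye 1 h at 37 C. Agonist mode: compounds added and intracellular calcium fluorescence recorded kinetically for 2 min at 1 sec intervals.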

[13] = target: Muscarinic acetylcholine receptor M1 (Homo sapiens) (UniProt P11229); assay: Cholinergic receptor muscarinic 1 (CHRM1) small molecule antagonists, cell-based qHTS assay (AID 1963588); further: nearly all actives have a fitted effect of over 40% in size; further: potency means the concentration at half of the fitted maximal effect
Summary of the method: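 Compounds were tested at 15 concentrations in three independent runs. Dye-loaded CHRM1-CHO cells were exposed 5 min at room temperature before stimulation by acetylcholine added at 50nM. Intracellular calcium was read kinetically on FDSS for 3 min.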

[14] = target: Muscarinic acetylcholine receptor M1 (Homo sapiens) (UniProt P11229); assay: Cholinergic receptor muscarinic 1 (CHRM1) small molecule agonists, cell-based qHTS assay (AID 1963589); further: nearly all actives have a fitted effect of over 35% in size
Summary of the method: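 Kinetic fluorescence (1 s intervals) of calcium-sensitive dye in human M1 CHO cells after compound addition; cells pre-incubated 18 h at 37 C/5% CO2 and dye-loaded 1 h.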

[15] = cAMP Responsive Elements (CRE) small molecule antagonists, cell-based qHTS assay (AID 1963591; active means well fitted inhibition curve with a large enough effect in the signal ratio in the repeat runs, not every such curve was filed as active; the % refers to the signal ratio)
Summary of the method: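 Reporter line CRE-bla HEK 293T in dialyzed-FBS DMEM; cells preincubated 18 h, treated 3 h with compound plus NKH477 (0.25 uM final); LiveBLAzer FRET, 2 h RT.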

[16] = target: Beta-2 adrenergic receptor (Homo sapiens) (UniProt P07550); assay: Adrenergic beta2 receptor (ADRB2) small molecule antagonists, cell-based qHTS assay (AID 1963592); further: series mostly up to about 92 µM; nearly all actives have a fitted effect of over 50% in size
Summary of the method: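 Assay format: CHO-ADRB2 cells, 18-20hr seeding at 37C/5% CO2, then compound plus 1nM isoproterenol agonist mix for 0.5hr RT. Homogeneous time-resolved fluorescence cAMP detection after 1hr, expressed as 665/615 nm ratio.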

[17] = target: D(2) dopamine receptor (Homo sapiens) (UniProt P14416); assay: Dopamine D2 receptor (DRD2) small molecule agonists, cell-based qHTS assay (AID 1963594); further: nearly all actives have a fitted effect of over 35% in size
Summary of the method: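 HEK293 cells stably expressing human DRD2, pre-treated with PDE inhibitor Ro20-1724 (0.1 mM final) and compound 10 min at room temperature, then stimulated with NKH477 (200nM […]) for 30 min. cAMP read by HTRF (665/620 nm).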

[18] = target: D(2) dopamine receptor (Homo sapiens) (UniProt P14416); assay: Dopamine D2 receptor (DRD2) small molecule antagonists, cell-based qHTS assay (AID 1963595; active means well fitted inhibition curve with a large enough effect in the signal ratio in the repeat runs, with a control signal flat; the % refers to the signal ratio; further: potency means the concentration at half of the fitted maximal effect)
Summary of the method: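 Antagonist mode in DRD2-HEK293 cells: after compound addition with 0.1 mM Ro20-1724, cells received quinpirole (12 nM) and NKH477 (200 nM) for 30 min at room temperature; HTRF cAMP read after 1 h detection.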

[19] = cAMP Responsive Elements (CRE) small molecule agonists, cell-based qHTS assay (AID 1963590)
Summary of the method: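 Test agents in DMSO were incubated 3 h at 37 C/5% CO2 with CRE-bla HEK 293T cells seeded 18 h earlier; LiveBLAzer B/G FRET substrate was added and read after 2 h at room temperature.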

Sequence of Gonadotropin-releasing hormone receptor (Homo sapiens) (P30968 whole entry, looked up): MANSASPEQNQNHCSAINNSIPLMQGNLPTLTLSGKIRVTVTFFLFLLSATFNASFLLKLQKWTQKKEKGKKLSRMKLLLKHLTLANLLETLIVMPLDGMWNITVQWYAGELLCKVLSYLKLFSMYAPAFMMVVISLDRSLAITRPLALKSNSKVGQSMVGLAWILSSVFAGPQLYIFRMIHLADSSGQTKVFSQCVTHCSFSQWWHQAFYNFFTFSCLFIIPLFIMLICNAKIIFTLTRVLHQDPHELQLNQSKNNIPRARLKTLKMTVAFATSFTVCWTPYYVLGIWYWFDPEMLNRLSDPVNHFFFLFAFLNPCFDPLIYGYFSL
Sequence of Beta-2 adrenergic receptor (Homo sapiens) (P07550 whole entry, looked up): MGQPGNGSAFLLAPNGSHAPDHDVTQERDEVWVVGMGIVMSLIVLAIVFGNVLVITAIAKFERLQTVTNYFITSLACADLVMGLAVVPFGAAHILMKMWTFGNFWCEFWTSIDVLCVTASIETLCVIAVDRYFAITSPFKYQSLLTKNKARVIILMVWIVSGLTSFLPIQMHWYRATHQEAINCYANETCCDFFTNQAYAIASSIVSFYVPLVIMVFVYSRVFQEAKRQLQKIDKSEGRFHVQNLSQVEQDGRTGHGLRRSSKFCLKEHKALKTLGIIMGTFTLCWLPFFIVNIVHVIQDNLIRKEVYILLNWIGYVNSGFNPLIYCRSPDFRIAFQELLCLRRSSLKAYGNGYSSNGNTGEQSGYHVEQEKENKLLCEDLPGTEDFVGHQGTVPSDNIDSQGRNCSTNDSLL
Sequence of KiSS-1 receptor (Homo sapiens) (Q969F8 whole entry, looked up): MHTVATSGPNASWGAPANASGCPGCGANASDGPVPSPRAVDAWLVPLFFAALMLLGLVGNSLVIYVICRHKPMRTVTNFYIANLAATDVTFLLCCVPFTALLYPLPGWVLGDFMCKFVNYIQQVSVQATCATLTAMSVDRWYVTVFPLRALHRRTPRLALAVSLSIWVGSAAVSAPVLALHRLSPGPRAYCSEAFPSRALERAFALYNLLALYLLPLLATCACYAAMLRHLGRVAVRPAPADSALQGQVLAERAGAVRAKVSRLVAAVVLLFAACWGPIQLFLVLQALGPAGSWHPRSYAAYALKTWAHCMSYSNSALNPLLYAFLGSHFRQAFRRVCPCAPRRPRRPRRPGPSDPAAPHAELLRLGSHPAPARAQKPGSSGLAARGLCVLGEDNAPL
Sequence of Muscarinic acetylcholine receptor M1 (Homo sapiens) (P11229 whole entry, looked up): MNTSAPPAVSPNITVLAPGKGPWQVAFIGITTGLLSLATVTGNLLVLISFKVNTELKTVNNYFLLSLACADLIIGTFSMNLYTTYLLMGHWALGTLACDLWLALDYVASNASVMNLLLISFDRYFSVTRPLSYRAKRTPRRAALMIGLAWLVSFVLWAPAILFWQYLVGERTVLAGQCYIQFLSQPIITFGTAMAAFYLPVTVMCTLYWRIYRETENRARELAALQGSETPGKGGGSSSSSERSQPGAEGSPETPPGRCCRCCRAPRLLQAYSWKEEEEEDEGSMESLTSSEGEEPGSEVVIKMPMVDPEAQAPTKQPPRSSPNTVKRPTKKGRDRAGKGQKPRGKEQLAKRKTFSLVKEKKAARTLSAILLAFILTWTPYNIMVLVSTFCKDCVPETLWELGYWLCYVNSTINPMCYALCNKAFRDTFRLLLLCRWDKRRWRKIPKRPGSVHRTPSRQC
Sequence of D(2) dopamine receptor (Homo sapiens) (P14416 whole entry, looked up): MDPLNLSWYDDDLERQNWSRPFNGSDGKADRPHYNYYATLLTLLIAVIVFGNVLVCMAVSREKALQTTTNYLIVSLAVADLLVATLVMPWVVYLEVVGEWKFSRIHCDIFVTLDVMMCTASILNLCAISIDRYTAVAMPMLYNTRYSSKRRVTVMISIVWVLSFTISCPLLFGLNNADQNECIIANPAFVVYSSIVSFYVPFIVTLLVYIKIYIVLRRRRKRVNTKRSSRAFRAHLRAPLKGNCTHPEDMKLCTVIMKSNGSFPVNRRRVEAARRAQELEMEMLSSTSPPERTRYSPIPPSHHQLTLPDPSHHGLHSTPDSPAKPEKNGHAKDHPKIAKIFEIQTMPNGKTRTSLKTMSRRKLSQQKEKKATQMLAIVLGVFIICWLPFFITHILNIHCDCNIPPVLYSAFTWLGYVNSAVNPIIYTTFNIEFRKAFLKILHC
Sequence of 5-hydroxytryptamine receptor 2A (Homo sapiens) (P28223 whole entry, looked up): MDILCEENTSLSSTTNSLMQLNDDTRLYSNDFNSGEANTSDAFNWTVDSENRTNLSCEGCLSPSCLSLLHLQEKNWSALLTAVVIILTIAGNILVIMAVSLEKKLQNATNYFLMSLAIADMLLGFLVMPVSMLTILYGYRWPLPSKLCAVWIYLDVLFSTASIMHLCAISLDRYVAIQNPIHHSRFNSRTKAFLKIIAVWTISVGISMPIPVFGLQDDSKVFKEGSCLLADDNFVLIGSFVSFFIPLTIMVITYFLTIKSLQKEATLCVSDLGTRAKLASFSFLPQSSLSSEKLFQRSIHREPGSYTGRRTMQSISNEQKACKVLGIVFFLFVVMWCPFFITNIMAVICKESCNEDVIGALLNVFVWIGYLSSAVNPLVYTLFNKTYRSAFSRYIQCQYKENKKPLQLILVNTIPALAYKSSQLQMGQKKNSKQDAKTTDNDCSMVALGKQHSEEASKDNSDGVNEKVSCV

Structure (SMILES) | Potency [1] | Potency [2] | Potency [3] | outcome [4] | outcome [5] | Potency [6] | Potency [7] | Potency [8] | Potency [9] | Potency [10] | Potency [11] | Potency [12] | Potency [13] | Potency [14] | Potency [15] | Potency [16] | Potency [17] | Potency [18] | Potency [19]
O=c1[nH]ncc2ccccc12 | inactive | inactive | inactive | inactive | inactive | inactive | inactive | inactive | inactive | inactive | inactive | inactive | inactive | inactive | inactive | inactive | inactive | inactive | –
Cc1nc2n(c(=O)c1CCN1CCC(C(=O)c3ccc(F)cc3)CC1)CCS2 | inactive | inactive | inactive | inactive | inactive | inactive | inactive | inactive | inactive | inactive | 4.1 nM (active) | inactive | – | inactive | inactive | inactive | inactive | 66.8 nM (active) | inactive
CC(C)=CCCC(C)C=O (stereo not drawn) | inactive | inactive | inactive | inactive | inactive | inactive | inactive | inactive | inactive | inactive | inactive | inactive | inactive | – | inactive | inactive | inactive | inactive | inactive
CC(O)CN(CCCN(C)C)CCCN(C)C (stereo not drawn) | inactive | inactive | inactive | inactive | inactive | inactive | inactive | inactive | inactive | inactive | inactive | – | inactive | – | inactive | inactive | inactive | – | inactive
Oc1ccc(C(O)CNCCCCCCNCC(O)c2ccc(O)c(O)c2)cc1O (stereo not drawn) | inactive | inactive | 75.6 nM (active) | inactive | inactive | inactive | inactive | inactive | inactive | inactive | inactive | inactive | inactive | inactive | inactive | inactive | inactive | – | –
CCCCOCCOC(=O)COc1cc(Cl)c(Cl)cc1Cl | inactive | inactive | inactive | inactive | inactive | inactive | inactive | inactive | inactive | inactive | 9420 nM (active) | inactive | – | inactive | inactive | inactive | inactive | inactive | –
CCC(C)CCCC(C)(C)O (stereo not drawn) | inactive | inactive | inactive | inactive | inactive | inactive | inactive | inactive | inactive | inactive | inactive | inactive | – | inactive | inactive | inactive | inactive | inactive | inactive
CNc1c2c(nn1C)CCCC2 | inactive | inactive | inactive | inactive | inactive | inactive | inactive | inactive | inactive | inactive | inactive | inactive | – | inactive | inactive | inactive | – | inactive | inactive
CCN(CC)c1ccc(N)cc1 | 22300 nM (active) | 31500 nM (active) | inactive | inactive | inactive | inactive | inactive | inactive | inactive | inactive | inactive | inactive | inactive | inactive | – | inactive | – | – | –
CC(=O)NO | inactive | inactive | inactive | inactive | inactive | inactive | inactive | inactive | inactive | inactive | inactive | – | inactive | inactive | inactive | inactive | inactive | inactive | inactive
CC(C)(C)C(=O)O | inactive | inactive | inactive | inactive | inactive | inactive | inactive | inactive | inactive | inactive | inactive | – | inactive | inactive | inactive | inactive | inactive | inactive | inactive
N[C@H]1C(O)O[C@H](CO)[C@H](O)[C@@H]1O (stereo partly drawn) | inactive | inactive | inactive | inactive | inactive | inactive | inactive | inactive | inactive | inactive | inactive | inactive | inactive | inactive | – | inactive | inactive | – | inactive
O=CN1CCCCC1 | inactive | inactive | inactive | inactive | inactive | inactive | inactive | inactive | inactive | inactive | inactive | – | inactive | inactive | – | inactive | inactive | inactive | –
NC1CCN(c2cccc(Cl)n2)CC1 | inactive | inactive | inactive | inactive | inactive | inactive | inactive | inactive | inactive | inactive | 410 nM (active) | 268 nM (active) | inactive | inactive | inactive | – | inactive | inactive | inactive
CC(C)C(O)C(C)(C)CO (stereo not drawn) | inactive | inactive | inactive | inactive | inactive | inactive | inactive | inactive | 3750 nM (active) | inactive | inactive | – | 487 nM (active) | inactive | – | inactive | inactive | inactive | inactive
